# Screens deposited in PubChem BioAssay by National Center for Advancing Translational Sciences (NCATS).
# KB-3-1 cytotox: qHTS assay for MDR1-selective chemotherapeutics: Primary screen using the parental adenocarcinoma cell KB-3-1 | KB-3-1 viability, CellTiter-Glo ATP luminescence, 72 h | Potency, µM (top dose mostly 46.1 µM), hits mostly cytotoxic | 400,000 compounds, 1.4% hits | AID 1347075, 2019; further: on the % scale 0 is the no-effect control and ±100 the full control effect; nearly all actives have a fitted effect of over 60% in size
#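 Cytotoxicity measured as CellTiter-Glo luminescence after 72 h at 37 C. Compound titrations were pinned onto drug-naive KB-3-1 parental adenocarcinoma cells grown in DMEM with 10% FBS, and normalized data fitted to concentration-response curves.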
# KB-V1 cytotox: qHTS assay for MDR1-selective chemotherapeutics: Primary screen using the drug-selected MDR subline cells KB-V1; AID 1347076, 2019; 400,000 compounds, 3.4% hits; Potency, µM (highest dose often 46.1 µM), actives largely listed as cytotoxic; KB-V1 MDR cells viability, CellTiter-Glo, 72 h; further: on the % scale 0 is the no-effect control and ±100 the full control effect; nearly all actives have a fitted effect of over 60% in size
#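 Compound-treated KB-V1 multidrug-resistant cells, 72 h, 37 degrees C; viability by CellTiter-Glo. Fitted qHTS curves give the values.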
# S2 tox: Viability Counterscreen for Primary qHTS for Inhibitors of ATXN expression; AID 651635, 2014; S2 cells (HEK-293 line with an ATXN2-luciferase reporter) viability, CellTiter-Fluor protease fluorescence, 24 h; Potency, µM (titrated, usually from 56.7 µM), usual class: cytotoxic; 400,000 compounds, 0.49% hits; further: nearly all actives have a fitted effect of over 40% in size
# HT1080NT lethal: qHTS for induction of synthetic lethality in tumor cells producing 2HG: qHTS for the HT-1080-NT fibrosarcoma cell line | Potency, µM (titrated, usually from 46.1 µM), for the others: at the top dose activity, negative = less viability, most hits filed as cytotoxic | 360,000 compounds, 1.6% hits | HT-1080-NT fibrosarcoma viability, CellTiter-Glo ATP luminescence, 48 h;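 further: NT is the 2HG producing partner of a matched IDH1 knockdown line; 0% = DMSO-treated cells and -100% = media-only wells without cells; nearly all actives have a fitted effect of over 55% in size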
#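 Luminescent CellTiter-Glo readout after 48 hours of compound exposure at 37 degrees C defined viability of HT-1080-NT cells. Activity was normalized to DMSO wells and cell-free media wells; concentration-response curves were fitted and assigned curve classes.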
# HT1080 IDH1KD tx: qHTS for induction of synthetic lethality in tumor cells producing 2HG: qHTS for the HT-1080-IDH1KD cell line. Potency, µM (top dose mostly 46.1 µM), for inactives: top-dose activity, negative = toxicity, hits mostly cytotoxic. HT-1080 IDH1 knockdown viability, ATP luminescence, 48 h. AID 686971, 2013. 360,000 compounds, 2% hits;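 further: 0% = DMSO wells and -100% = cell-free medium wells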
#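 After a 2 h attachment period, IDH1KD HT-1080 cells took pin-transferred compound for 48 h at 37 °C; ATP-based luminescence after 10 min room-temperature reagent incubation reported viability.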
# ATXN2 expr inh: Primary qHTS for Inhibitors of ATXN expression; Potency, µM (top dose mostly 57 µM), for inactives: top-dose activity change, negative = inhibition, hits mostly inhibitors; HEK-293 ATXN2-luciferase reporter, luminescence, 24 h; AID 1745845, 2022; 360,000 compounds, 0.72% hits; further: on the % scale 0 is the no-effect control and ±100 the full control effect; nearly all actives have a fitted effect of over 55% in size
#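 ATXN2-luciferase reporter cells (luciferase flanked by upstream and downstream ATXN2 gene portions) were treated 24 h at 37 °C with compounds at up to 57 uM. SteadyGlo luminescence gave expression; GF-AFC fluorescence gave viability.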
# * hit, by the source's call; i = inactive; u = inconclusive; x = no result shown; [ ] = another dose, or the depositor's remark. Most compounds without a hit are left out; they make up all but 6.2% or so of the library. The call rests on the fitted dose curve; in most records, active means well fitted curve in the direction sought with a large enough effect; inconclusive means small, poorly fitted or top-dose-only effect, or another doubt; inactive means no such curve, though single readings can be large; an effect the other way counts as inactive or inconclusive. Potency means the concentration at half of the fitted maximal effect.
SMILES,KB-3-1 cytotox,KB-V1 cytotox,S2 tox,HT1080NT lethal,HT1080 IDH1KD tx,ATXN2 expr inh
O=C(OCc1ccccc1F)c1cc([N+](=O)[O-])ccc1N1CCOCC1,i,18.4µM*,u,0.0%,-3.7%,0.1%
COc1cccc(C2=NN(S(C)(=O)=O)C(c3cn(-c4ccccc4)nc3-c3cccs3)C2)c1 (stereo not drawn),i,i,i,x,x,16.5%
COc1ccc(C(=O)N2CCN(S(=O)(=O)c3ccc(F)cc3)CC2)cc1OC,i,u,u,3.9%,0.6%,x
c1ccc(NNC2=NCCCCC2)cc1,u,i,i,u,4.11µM*,x
CCOc1ccccc1CNC(=O)c1cc(-c2ccc(C)c(C)c2)nc2ccccc12,i,i,i,x,x,6.3%
CCN(C(=O)c1cc2c(=O)n(CC)c3ccccc3c2s1)c1cccc(C(F)(F)F)c1,i,i,i,x,x,8.4%
COC(=O)c1cc(=O)n(Cc2ccc3c(c2)OCO3)c(=Nc2ccccc2)s1,u,i,u,u,u,-24.8%
CCCCNC(=O)C[C@@H]1C[C@@]2(C(=O)OCC)CCCC=C2N(CCC2=CCCCC2)C1=O,i,u,x,u,-18.8%,x
O=C(NCc1ccccc1)C1CCCN(S(=O)(=O)c2cccc3nonc23)C1 (stereo not drawn),i,18.4µM*,i,0.7%,4.0%,4.0%
O=c1[nH]c(CN(CCc2ccccc2)S(=O)(=O)c2ccc(Cl)cc2)nc2ccccc12,i,3.26µM*,i,-5.8%,-18.0%,-0.7%
Cc1ccc(C(=O)c2cc([N+](=O)[O-])ccc2N2CCCCC2)cc1C,2.91µM*,5.8µM*,u,1.64µM*,1.46µM*,-25.8%
C[C@H]1O[C@H](O[C@H]2[C@H](O)[C@@H](O)[C@@H](O[C@H]3[C@H](O)[C@@H](O)C(O)O[C@H]3CO)O[C@H]2CO)[C@H](O)[C@@H](O)[C@H]1N[C@H]1C=C(CO)[C@@H](O)[C@H](O)[C@@H]1O (stereo partly drawn),x,x,x,x,x,13.2%
O=S(=O)(c1ccc(NCCOc2ccccc2)nc1)N1CCCC1,i,20.6µM*,i,11.5%,8.4%,13.1%
Nc1nc2ccccc2n1C(=O)c1ccccc1,i,u,u,u,u,x
Cc1ccc(C)c(N2CCN(CCCNC(=O)Cn3c(-c4cccs4)cc4ccccc43)CC2)c1,i,i,u,x,x,25.1µM*
Cc1cccc(C)c1Nc1c(-c2ccsc2)nc2ccccn12,i,i,u,x,x,0.0%
Nc1ccc2cc3ccc(N)cc3nc2c1,x,x,u,x,x,2.51µM*
CC(C)(C)OC(=O)CN(Cc1ccc(Cl)cc1)Cc1ccc([N+](=O)[O-])s1,x,x,x,x,x,-18.9%
COC(=O)c1ccc(-n2c(C)cc(C(=O)CCl)c2C)cc1,u,i,29.9µM*,u,u,15µM*
Cn1c(C(=O)N2CCCc3ccccc32)cc2sccc21,u,14.6µM*,i,12.1%,-12.6%,-2.4%
O=C(N/N=C\c1c(O)ccc2ccccc12)c1cncc(Br)c1,2.91µM*,u,x,u,1.03µM*,u
CCC1CN(CCNC(=O)c2scc3c2OCCO3)Cc2cc(OC)ccc2O1 (stereo not drawn),x,x,i,x,x,x
Cc1ccc(C)c(Cn2c(=O)n(Cc3ccc(C(=O)NC4CCN(Cc5ccccc5)CC4)cc3)c(=O)c3ccccc32)c1,i,u,i,x,x,8.2%
COC(=O)[C@@]1(Cc2ccc(OC)cc2)[C@H]2c3cc(C(=O)N4CCCC4)n(Cc4ccsc4Br)c3C[C@H]2CN1C(=O)c1ccccc1,18.4µM*,u,u,u,u,-34.7%
